Screening data deposited in PubChem by National Center for Advancing Translational Sciences (NCATS).
The sample as a whole holds a higher share of hits than the screen did.
Gal4-VP16 FLuc = counter-screen for ROR gamma inhibitors: Gal4-VP16 reporter; Drosophila S2 Gal4-VP16 UAS-luciferase, luminescence, 20 h; Potency, µM (top dose mostly 53.6 µM), for the others: at the top dose activity, negative = inhibition, hits mostly inhibitors; 3.5% of 310,000 active;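 also: Gal4-VP16 expression switched on by copper sulfate through the metallothionein promoter; potency is read from the fitted curve at half-maximal effect; % is scaled to controls: 0 for no effect and ±100 for the full control effect; nearly all actives have a fitted effect of over 50% in size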
a7 integrin act = integrin-mediated muscular dystrophy alleviation activation; alpha7betagal myoblasts, beta-gal FDG fluorescence, 48 h; Potency, µM (titrated, usually from 38.3 µM), for the others: at the top dose activation, actives largely listed as activators; 0.064% of 350,000 active; AID 624291;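 also: potency is read from the fitted curve at half-maximal effect; 100% = response of the positive control SU9516; nearly all actives have a fitted effect of over 60% in size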
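Alpha7betagal+/- myoblasts (passage 13) were plated 16-24 hr, then exposed to compounds (1:260 dilution of DMSO stock) for 48 hours at 37C. After MPER lysis, β-galactosidase reporter activity was read as FDG fluorescence (ex 480/em 540) after 30 minutes.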
Giardia kill = Giardia lamblia killing; activity change, % at 7.66 µM, hits read low; 0.15% of 340,000 active; Giardia lamblia trophozoite viability; in the data active = activity change below about -80%; inconclusive = between about -30% and that limit;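 also: parasites exposed to compound for two days anaerobically before the ATP read; % is scaled to controls: 0 for no effect and ±100 for the full control effect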
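Compounds were tested on trophozoites seeded at 100 cells/well and held 48 hrs at 37 deg C anaerobically. An ATP-based luminescent kit measured the remaining live cells.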
RORg inh = blocks mouse ROR gamma transcriptional activity | 5.4% of 310,000 active | Potency, µM (titrated, usually from 53.6 µM), for inactives: at the top dose activity change, negative = inhibition, most hits filed as inhibitors | P51450 | Drosophila S2 Gal4-RORgamma UAS-luciferase reporter, 20 h; also: potency is read from the fitted curve at half-maximal effect; % is scaled to controls: 0 for no effect and ±100 for the full control effect; nearly all actives have a fitted effect of over 60% in size
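Stable Schneider cell line, Gal4 DNA-binding domain fused to ROR gamma, UAS-luciferase. Cmpd 1 hr RT → CuSO4 700 uM final → 20 hr RT → luciferase reagent 10 min → luminescence.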
ERG-DNA inh = blocks human ERG Ets domain binding to DNA | P11308 | fluorescence polarization, His-ERG Ets domain / labelled DNA | Potency, µM (series often up to 76.9 µM), inactives show at the top dose FP activity, negative = inhibition, usual class: inhibitors | 0.028% of 370,000 active; active = well fitted inhibition curve with a large enough effect in the polarisation, with a control signal flat; inconclusive = small, poorly fitted or top-dose-only effect, or effect the other way, or a change in a side signal; inactive = no such curve, though single readings can be large or run the other way; the % refers to the polarisation;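 also: polarization taken with two DNA probes labelled with fluorescein and Texas red; potency is read from the fitted curve at half-maximal effect; % of control where 0% means no effect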
Target sequence (P11308 whole entry, looked up, the tested form may be a part): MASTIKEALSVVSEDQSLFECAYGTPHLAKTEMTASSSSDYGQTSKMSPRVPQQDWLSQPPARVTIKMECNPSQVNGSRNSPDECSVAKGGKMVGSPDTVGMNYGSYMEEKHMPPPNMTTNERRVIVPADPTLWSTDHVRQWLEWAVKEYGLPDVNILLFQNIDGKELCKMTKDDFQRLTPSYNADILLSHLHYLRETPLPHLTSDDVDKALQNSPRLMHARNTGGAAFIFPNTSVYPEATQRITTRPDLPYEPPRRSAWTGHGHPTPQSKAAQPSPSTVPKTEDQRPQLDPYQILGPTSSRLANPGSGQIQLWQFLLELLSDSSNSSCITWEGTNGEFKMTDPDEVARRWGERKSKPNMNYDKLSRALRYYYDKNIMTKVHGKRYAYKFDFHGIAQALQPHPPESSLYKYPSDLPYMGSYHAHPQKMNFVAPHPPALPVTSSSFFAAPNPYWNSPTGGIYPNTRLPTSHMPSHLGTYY
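His-tagged ERG Ets domain (1 uM in the protein solution; 300mM KCl, 50mM Tris-HCl, 1mM EDTA, 1mM DTT, pH 7.5) received compound, then a probe mix of 5 nM fluorescein-DNA and 100nM Texas-615-DNA. Fluorescence polarization was read for both dyes.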
An asterisk follows results filed as active; ? = inconclusive; nt = no result shown; ! = not active in a repeat; [ ] = remark or other dose. Unless noted, calls follow the shape of the dose curve; as a rule, active = well fitted curve in the direction sought with a large enough effect; inconclusive = small, poorly fitted or top-dose-only effect, or another doubt; inactive = no such curve, though single readings can be large; an effect the other way counts as inactive or inconclusive.

SMILES | Gal4-VP16 FLuc | a7 integrin act | Giardia kill | RORg inh | ERG-DNA inh
CCCCOc1ccc(Cl)cc1CSc1nnc(C)n1N | 11% | 4%[7.66 µM] | 1 | 19% | -21%
CCOc1cc(NC(=S)Nc2cccc(OC)c2)c(OCC)cc1NC(=O)c1ccc(C)cc1 | 16µM* | -1% | 6 | 7.9µM* | -1%
Cc1ccc(/C=N/n2c(-c3cccnc3)n[nH]c2=S)o1 | -13% | -33% | -16 | -39% | -7%
O=C(Cc1cccs1)Nc1ccc(F)cc1 | 15% | -1% | 8 | 15% | -2%
Cc1ccc(-c2ccc(C3C(C#N)=C(N)Oc4n[nH]c(C)c43)o2)cc1 (stereo not drawn) | 11µM* | -30% | -1 | 30% | 0%
O=C(Nc1ncc(Cc2ccccc2)s1)c1cccs1 | ? | -20% | -17 | 0%[10 µM] | -1%
CCCn1c(=N)n(CC(=O)c2ccc(Cl)cc2)c2ccccc21 | ? | -23% | -5 | ? | -4%
CC(C)C#Cc1ccc2c(c1)O[C@@H](CN(C)S(=O)(=O)c1cn(C)cn1)[C@@H](C)CN([C@H](C)CO)S2(=O)=O | nt | -13% | nt | nt | nt
CC1CN(C(=O)c2cc3cc(Br)ccc3[nH]2)CC(C)O1 (stereo not drawn) | -2% | 22% | -3 | 22% | 0%
COc1ccc2oc(=O)c(C(=O)Nc3cccc(C)c3)cc2c1 | ? | 0% | -22 | 2.2µM* | 6%
C=C1C(=O)O[C@@H]2C3OC3(C)CC/C=C(\C)CC[C@@H]12 (stereo partly drawn) | 28µM* | nt | nt | ? | nt
C[C@@]12CCC(=O)C=C1CC[C@@H]1[C@@H]2[C@H](O)C[C@]2(C)[C@@H]1CC[C@]2(O)C(=O)CO | -6%[17 µM] | nt | nt | -15%[16.9 µM] | nt
S=C(NCCc1ccccc1)N/N=C/c1cccc(Cl)c1Cl | ? | 23% | 33 | 22µM* | -7%
COC(=O)c1c(C)[nH]c(C(=O)/C=C/c2ccc(C)cc2)c1C | 4µM* | 7% | -13 | 0.32µM* | 6%
O=C(Nc1ccc(OCC(F)(F)C(F)F)c(C(F)(F)F)c1)c1ccccc1 | nt | -24% | 1 | nt | -1%
CCOC(=O)C1CCN(S(=O)(=O)c2c(Cl)ccc3nonc23)CC1 | 2.8µM* | nt | nt | 2.2µM* | nt
CCCSCCCNC(=O)Cn1c(-c2cccs2)cc2ccccc21 | nt | nt | nt | nt | -1%
CC(C)(C)C(=O)NNc1nc(-c2ccccc2)c2cc(Br)ccc2n1 | 4% | -28% | 11 | -18% | -7%
Cc1cc(C)c(Cn2c(=O)n(CCCC(=O)NCc3ccco3)c(=O)c3ccccc32)c(C)c1 | nt | -3% | 1 | nt | 0%
CCOC(=O)N1CCN(S(=O)(=O)c2ccc(C(=O)N(CCN(C)C)c3nc4ccc(Cl)cc4s3)cc2)CC1 | -2% | -69% | -9 | -23% | -7%
Cc1ccc2sc(C)cc(=O)c2c1 | nt | 16% | -7 | nt | nt
Brc1ccc2[nH]c3c(c2c1)CCC3 | 4% | 14% | 12 | 9% | 8%
Oc1c(Cl)cc(Cl)cc1Sc1cc(Cl)cc(Cl)c1O | 13µM* | nt | nt | ? | nt
O=C(CN1CCCC1)N/N=C/c1c(O)ccc2ccccc12 | 3.2µM* | -18% | -1 | 3.2µM* | -3%
S=C(NCCC1=CCCCC1)Nc1ccc(Cl)cc1 | ? | 17% | -4 | 3.5µM* | nt
SMILES | Gal4-VP16 FLuc | a7 integrin act | Giardia kill | RORg inh | ERG-DNA inh
Cc1noc(C)c1C(=O)N1CCC[C@@]2(CCN(c3ccccn3)C2)C1 | -4% | nt | nt | -18% | nt
S=C(NCCc1ccccc1)Nc1c(Cl)cccc1Cl | -27% | 23% | -2 | 13µM* | -1%
Cc1ccc(NC(=O)Cc2nn(C)c(=O)c3ccccc23)cc1F | 11µM* | -27% | 8 | -19% | -4%
Cc1ccc(NS(=O)(=O)c2cc(-c3cnc(C4CC4)o3)ccc2C)cc1Cl | nt | nt | nt | nt | 1%
CCOc1ccc(NC(=O)CCCn2c(=S)[nH]c3ccsc3c2=O)cc1 | ? | 37% | 7 | 13µM* | 1%
Cc1ccc(C(=O)CC(=O)c2cccc(F)c2)c(O)c1 | ? | -22% | -2 | 11µM* | -7%
O=C1C2C3C=CC(CO)(O3)C2C(=O)N1c1ccccc1-c1ccccc1 (stereo not drawn) | 2.2µM* | -66% | 26 | 1.8µM* | nt
COc1ccc(NC(=O)c2ccc3ccccc3c2)cc1 | -2% | -2% | -4 | -33% | 4%
CCOC(=O)c1ccc(Nc2ncnc3ccccc23)cc1 | 3% | 0% | 20 | ? | -5%
Cc1cc(C)c2c(n1)SCCN2C(=O)Nc1ccc(C(=O)Nc2cc(Cl)ccc2C)cc1 | nt | nt | nt | nt | 6%
CC(NC(=S)NC1CCCCC1)C(c1cccs1)N1CCOCC1 (stereo not drawn) | ? | 13% | 6 | 8.9µM* | -4%
C/C(=N\NC(=O)CC#N)c1cc2ccccc2oc1=O | 6.3µM* | -4% | 58 | 6.3µM* | 10%
O=C(N/N=C/c1cccs1)c1ccc2c(c1)OCO2 | ? | 20% | -29 | 14µM* | 0%
COc1cc(C(=O)CCN2CCC(c3ccccc3)C2)cc(OC)c1OC (stereo not drawn) | ? | -62% | 1 | 16µM* | -9%
CCNc1ncc2nc(-c3ccccc3)c(=O)n(C[C@H]3CCCO3)c2n1 | 0% | nt | nt | 0% | nt
CCn1c(SCC(=O)Nc2ncc(C(F)(F)F)cc2Cl)nnc1-c1cccc(C)c1 | ? | -4% | -4 | 10µM* | 1%
CCC[C@@H]1O[C@@H]2C[C@@H]3[C@H]4CCC5=CC(=O)C=C[C@@]5(C)[C@H]4[C@H](O)C[C@@]3(C)[C@@]2(C(=O)CO)O1 | -2%[17 µM] | nt | nt | -31%[16.9 µM] | nt
COc1ccc(/C(N)=N/OC(=O)c2c(-c3ccccc3Cl)noc2C)cc1OC | 10µM* | -13% | 16 | -36% | 5%
O=C(CSc1ccccc1)N1CCCC(Nc2ccccc2)C1 (stereo not drawn) | ? | -8% | 2 | 28% | 2%
CC(C)NC(=O)c1ccc(CSc2nc3ccncc3n2Cc2cccc(F)c2)cc1 | nt | nt | nt | nt | -1%
COc1ccc(-c2cc(C(=O)O)c(C)o2)cc1OC | 0.89µM* | -15% | -5 | ? | -9%
O=C(N/N=C/c1ccccc1O)c1ccc2c(c1)OCO2 | 1.8µM* | -25% | -25 | 0.56µM* | 0%
CCN(CC)CCCn1c(=S)[nH]c2cc(Cl)ccc2c1=O | -22% | -12%[7.66 µM] | 16 | 10µM* | 4%
Cc1ccccc1C(=O)Nc1nnc(SCc2cc(=O)c3c(C)ccc(C)c3[nH]2)s1 | nt | nt | nt | nt | 6%
CCN(CC)c1ccc(C(=O)N/N=C/c2ccccc2OC(F)F)cc1 | ? | -31% | 22 | 2.5µM* | -24%
N#Cc1nc(/C=C/c2ccc(F)cc2)oc1N1CCCCC1 | nt | nt | nt | nt | 2%
